Records with an inconclusive call do not appear. A call without a number means that no potency is given here. Active and inactive are the calls of the source. Calls come from the whole dose curve; as a rule, active = well fitted cell-killing curve with a large enough effect; inconclusive = small, poorly fitted or top-dose-only effect, or effect the other way; inactive = no such curve, though single readings can be large or run the other way.
Columns and labels:
[1] = Quantitative High-Throughput drug screen in 47 multiple myeloma cell lines against the NCATS MIPE library collection: EJM_DSMZ cell viability assay (AID 1918926; note: nearly all actives have a fitted effect of over 30% in size)
Summary of the method: (§1)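 Steps: seed 500 cells per well; pin-transfer MIPE 4.0 library; incubate 48 h at 37C, 5% CO2, humidified; add CellTiter-Glo, 5 min room temperature; read luminescence.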

[2] = Quantitative High-Throughput drug screen in 47 multiple myeloma cell lines against the NCATS MIPE library collection: ARD_JJKsccE7 cell viability assay (AID 1918929)
Summary of the method: as §1

[3] = Quantitative High-Throughput drug screen in 47 multiple myeloma cell lines against the NCATS MIPE library collection: Karpas620_DSMZ cell viability assay (AID 1918959); note: nearly all actives have a fitted effect of over 30% in size
Summary of the method: (§2)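 We plated 500 myeloma cells per well, pinned in MIPE 4.0 compounds, and incubated for 48 hours at 37C. ATP was then quantified with CellTiter-Glo, with DMSO and media-only wells defining 100% and 0%.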

[4] = Quantitative High-Throughput drug screen in 47 multiple myeloma cell lines against the NCATS MIPE library collection: FR4_PLB cell viability assay (AID 1918924; note: nearly all actives have a fitted effect of over 35% in size)
Summary of the method: as §2

[5] = Quantitative High-Throughput drug screen in 47 multiple myeloma cell lines against the NCATS MIPE library collection: Delta47_JCRB cell viability assay (AID 1918925; note: nearly all actives have a fitted effect of over 45% in size)
Summary of the method: as §1

[6] = Quantitative High-Throughput drug screen in 47 multiple myeloma cell lines against the NCATS MIPE library collection: AMO1_DSMZ cell viability assay (AID 1918927; note: nearly all actives have a fitted effect of over 30% in size)
Summary of the method: as §1

[7] = Quantitative High-Throughput drug screen in 47 multiple myeloma cell lines against the NCATS MIPE library collection: ARP1_JJKsccF8 cell viability assay (AID 1918928; note: nearly all actives have a fitted effect of over 40% in size)
Summary of the method: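 500 cells/well; MIPE 4.0 library pinned in; 48 h, 37 °C, 5% CO2; CellTiter-Glo ATP luminescence. Controls: DMSO = 100% viability, medium only = 0%.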
Potency is the fitted concentration of half-maximal effect.

| Compound | Potency [1] | Potency [2] | Potency [3] | Potency [4] | Potency [5] | Potency [6] | Potency [7] |
| --- | --- | --- | --- | --- | --- | --- | --- |
| C[C@@H]1CC[C@H]2[C@@H](C)C(=O)O[C@@H]3O[C@@]4(C)CC[C@H]1[C@]32OO4 | inactive | inactive | 5900 nM (active) | – | – | – | – |
| COc1ccc(CC2NCCc3cc(OC)c(OC)cc32)cc1OC (stereo not given) | inactive | inactive | inactive | inactive | inactive | – | – |
| COC[C@H]1OC(=O)c2coc3c2[C@@]1(C)C1=C(C3=O)[C@@H]2CC[C@H](O)[C@@]2(C)C[C@@H]1OC(C)=O | – | 6620 nM (active) | 3720 nM (active) | 3720 nM (active) | 6.6 nM (active) | 5260 nM (active) | 332 nM (active) |
| C[C@@H]1[C@H](O)[C@@H](C)C=CC=CCCC=CC=CC=CC=C[C@H](O[C@H]2O[C@@H](C)[C@H](O)[C@@H](N)[C@@H]2O)CC2O[C@](O)(C[C@@H](O)[C@H](O)CC[C@@H](O)C[C@@H](O)C[C@@H](O)CC(=O)O[C@H]1C)C[C@H](O)[C@H]2C(=O)O | inactive | – | inactive | inactive | – | – | – |
| CC(=CCCC1=CCC(C2=CC(=O)OC2O)OC1O)CCC1=C(C)CCCC1(C)C (stereo not given) | inactive | inactive | inactive | inactive | inactive | – | – |
| COc1ccc2c(c1)CN(C)CC2c1ccc(Cl)c(Cl)c1 (stereo not given) | 18700 nM (active) | 10500 nM (active) | 16600 nM (active) | – | 23500 nM (active) | 23500 nM (active) | 20900 nM (active) |
| C=C[C@@H]1CN2CCC1C[C@@H]2[C@@H](O)c1ccnc2ccccc12 (stereo not given in full) | 9350 nM (active) | – | 5260 nM (active) | – | 23500 nM (active) | – | – |
| C=C1C[C@H]2[C@H]3CCC(=O)[C@@]3(C)CC[C@@H]2[C@@]2(C)C=CC(=O)C=C12 | – | – | 23500 nM (active) | – | – | 18700 nM (active) | – |
| C=CCON=C(C[C@H]1O[C@@H]2O[C@]3(C)CC[C@@H]4[C@H](C)CC[C@@H]([C@H]1C)[C@@]24OO3)[C@H]1O[C@@H]2O[C@]3(C)CC[C@H]4[C@H](C)CC[C@@H]([C@@H]1C)[C@@]24OO3 | 148 nM (active) | 132 nM (active) | – | – | 372 nM (active) | – | 20.9 nM (active) |
| Cc1nc(-c2ccc(-c3ccc(C(=O)N4CCc5cc6c(cc54)C4(CCN(C)CC4)CO6)cc3)c(C)c2)no1 | inactive | – | inactive | inactive | – | inactive | – |
| C[C@@H]1CC[C@@]2(OC1)O[C@H]1C[C@H]3[C@@H]4CC=C5C[C@@H](O[C@@H]6O[C@H](CO)[C@@H](O[C@@H]7O[C@@H](C)[C@H](O)[C@@H](O)[C@@H]7O)[C@H](O)[C@@H]6O[C@@H]6O[C@@H](C)[C@H](O)[C@@H](O)[C@@H]6O)CC[C@]5(C)[C@@H]4CC[C@]3(C)[C@@H]1[C@H]2C | 2640 nM (active) | 2350 nM (active) | 2960 nM (active) | 2350 nM (active) | 5900 nM (active) | – | – |
| CC(O)=C(C#N)C(=O)Nc1cc(Br)ccc1Br | 7430 nM (active) | – | 5260 nM (active) | – | inactive | – | – |
| C[C@@H]1O[C@@H](O[C@@H]2C=C3CC[C@@H]4[C@@H](CC[C@]5(C)[C@H](c6ccc(=O)oc6)CC[C@@]45O)[C@@]3(C)CC2)[C@H](O)[C@H](O)[C@H]1O | 20.9 nM (active) | 9.3 nM (active) | 20.9 nM (active) | 8.3 nM (active) | 26.4 nM (active) | – | – |
| O=C1CCC[C@@H]2[C@H]3CCCN4CCC[C@@H](CN12)[C@@H]34 | inactive | – | inactive | – | inactive | – | – |
| COc1ccc2c(c1)[C@]13CCCCC1C(C2)N(C)CC3 (stereo not given in full) | inactive | inactive | inactive | inactive | – | – | – |
| CCC(=O)OC1CCC2C3CCC4=CC(=O)CC[C@@]4(C)C3CC[C@]12C (stereo not given in full) | inactive | inactive | inactive | inactive | 18700 nM (active) | – | – |

| Compound | Potency [1] | Potency [2] | Potency [3] | Potency [4] | Potency [5] | Potency [6] | Potency [7] |
| --- | --- | --- | --- | --- | --- | --- | --- |
| CC[C@H]1C=CC=CC[C@@H](C)[C@H](O)[C@@](C)(O)C(=O)[C@@H](C)[C@H](O)[C@@H](C)C(=O)[C@@H](C)[C@H](O)[C@@H](C)C=CC(=O)O[C@@H]2[C@@H](C)[C@H](CC1)O[C@]1(CC[C@H](C)[C@H](C[C@@H](C)O)O1)[C@H]2C | – | 1 nM (active) | 1 nM (active) | – | 1 nM (active) | 5.9 nM (active) | 2.1 nM (active) |
| C#C[C@]1(O)C=C[C@@H]2[C@@H]3CCC4=CC(=O)CC[C@@H]4[C@H]3CC[C@@]21CC | inactive | – | inactive | inactive | – | – | inactive |
| CC(=O)O[C@@]12CO[C@H]1C[C@H](O)[C@@]1(C)C(=O)[C@H](O)C3=C(C)[C@@H](O)C[C@@](O)([C@@H](OC(=O)c4ccccc4)[C@@H]21)C3(C)C | 3320 nM (active) | 2090 nM (active) | – | 1050 nM (active) | – | – | – |
| CCCN1CCO[C@@H]2c3cc(O)ccc3OC[C@@H]21 | inactive | inactive | inactive | inactive | – | – | inactive |
| Cc1c(C(=O)c2cccc3ccccc23)c2cccc3c2n1[C@H](CN1CCOCC1)CO3 | – | – | 8330 nM (active) | 23500 nM (active) | 14800 nM (active) | – | 26400 nM (active) |
| CC(C)(C)[C@]1(O)C[C@@H]2OC(=O)C[C@@]23C(=O)O[C@@H]2OC(=O)[C@H](O)C213 (stereo not given in full) | inactive | – | inactive | inactive | – | – | – |
| C[C@H]([C@H](O)CCC(C)(C)O)[C@H]1CC[C@@]2(O)C3=CC(=O)[C@@H]4C[C@@H](O)[C@@H](O)C[C@]4(C)[C@@H]3CC[C@]12C | inactive | inactive | inactive | inactive | inactive | – | – |
| C=C[C@@H]1CN2CCC1C[C@H]2[C@H](O)c1ccnc2ccccc12 (stereo not given in full) | – | inactive | inactive | 18700 nM (active) | – | inactive | – |
| C[C@]12COC(=O)C[C@@H]1CC[C@@H]1[C@H]2CC[C@@]2(C)[C@H]1CC[C@]2(C)O | inactive | – | inactive | inactive | inactive | – | – |
| N#C[C@H](O[C@@H]1O[C@H](CO[C@@H]2O[C@H](CO)[C@H](O)[C@H](O)[C@H]2O)[C@H](O)[C@H](O)[C@H]1O)c1ccccc1 | – | 5900 nM (active) | 9350 nM (active) | 20900 nM (active) | 18700 nM (active) | – | – |
| CC=C(C)C(=O)O[C@H]1C(C)=C2[C@@H]3OC(=O)[C@@](C)(O)[C@@]3(O)[C@@H](OC(=O)CCC)C[C@](C)(OC(C)=O)[C@@H]2[C@@H]1OC(=O)CCCCCCC | 37.2 nM (active) | – | inactive | 26.4 nM (active) | 235 nM (active) | – | – |
| c1cc2c(cc1[C@H]1OC[C@H]3[C@H]1CO[C@H]3c1ccc3c(c1)OCO3)OCO2 | – | inactive | inactive | inactive | inactive | inactive | – |
| C[C@]12Cc3cn[nH]c3C[C@@H]1CC[C@@H]1[C@H]2CC[C@@]2(C)[C@H]1CC[C@]2(C)O | – | inactive | inactive | – | – | – | – |
| C[C@]12CC[C@H]3[C@@H](CCC4=CC(=O)CC[C@@]43C)[C@H]1CC[C@H]2O | – | inactive | inactive | inactive | inactive | inactive | inactive |
| C[C@@]12OC(=O)[C@]1([C@@H](O)[C@@H]1C=CCCC1)NC(=O)[C@H]2CCCl | 18.7 nM (active) | 1 nM (active) | 9.3 nM (active) | 5.3 nM (active) | – | 11.8 nM (active) | 10.5 nM (active) |
